About 8,600 (12%) of roughly 69,000 compounds showed an effect of 50% or more. For the sample, strong results were picked, then their nearest neighbours and some compounds at random.
System: Plasmodium berghei
Test: Screen against P. berghei liver stage (PbLuc), transformed with Luciferase, at 10uM
Format: functional, HepG2
Conditions: tested at 10 uM

Row | SMILES | INHIBITION
1 | CC(C)C(NC(=O)NCC1CC1)c1nnc2n1CCC2 (configuration not stated) | 43.4%
2 | COCC(=O)N1CCC2(C1)c1ccccc1S(=O)(=O)N2C (configuration not stated) | 65.3%
3 | O=C(c1cscn1)N1CCC(O)(Cn2ccc3ccncc32)CC1 | 17.1%
4 | CN(C)S(=O)(=O)N1CC[C@]2(C[C@@H](OCC3CC3)CO2)C1 | 57.1%
5 | Cc1noc(C)c1CN(C)Cc1nc(N)c2ccccc2n1 | 20.9%
6 | CC1=C(c2ccc(F)cc2)S(=O)(=O)N=C1N1CCc2ccccc21 | 0.29%
7 | CC(=O)N1CCc2[nH]nc(C(=O)N3CC=CC3)c2C1 | 23.1%
8 | CN(C)C(=O)N1Cc2nnn(C)c2C(COCC2CC2)C1 (configuration not stated) | 41.8%
9 | O[C@H]1CCN(Cc2ccoc2)[C@H]1Cc1cccnc1 | 41.4%
10 | Cc1c(S(=O)(=O)NCC(C)Cn2cc(Cl)cn2)cnn1C (configuration not stated) | 35.8%
11 | Cc1ccsc1CNC(=O)N1CCC(Cc2cnn(C)c2)C1 (configuration not stated) | 11.083%
12 | COCCN1CCN(C(=O)NC2CC2)Cc2ccc(C)nc21 | 60.1%
13 | CNC(=O)[C@@]12CCC3(CCN(S(C)(=O)=O)CC3)[C@@H]1CN(C(C)=O)C2 | 40.1%
14 | CC1CCN(C(=O)C2CCN(c3ccc(Cl)cc3C#N)CC2)CC1 | 41%
15 | Cc1sc2nc(CCN)nc(N(CCN(C)C)CC3CCCO3)c2c1C (configuration not stated) | 51.3%
16 | COc1ccc(-c2nc(CN3CCc4cncnc4C3)no2)cc1 | 5.72%
17 | Cc1ccnc(C2CN(c3ncccn3)C2)n1 | 25.15%
18 | COc1c(CNCCNC(=O)c2ccc(C)cc2)c(C(C)C)nn1C | -79.3%
19 | CSc1ccc(C(=O)N2C[C@@H]3CC[C@H]2CN(Cc2ccccc2)C3)cc1 | 39.1%
20 | CC(C)Oc1ccccc1CNC(=O)N1CCC(n2cncn2)CC1 | 51.3%
21 | O=C(c1ccsc1)N1CCN(CC(O)c2cccc(F)c2)CC1 (configuration not stated) | 40.6%
22 | CN1CCCN(Cn2nc(-c3ccccc3F)ccc2=O)CC1 | 18.2%
23 | Cc1nc(C2CCCN2CC(=O)N(C)Cc2ccsc2)no1 (configuration not stated) | 13.3%
24 | CN(C)C(=O)c1sc2ncccc2c1C1CNCCO1 (configuration not stated) | 12.8%
25 | O=C(c1ccccc1)N1C[C@@H]2CCCO[C@@H]2[C@H](N2CCCC2)C1 | 52.6%
26 | CCN(CC)C(CNC(=O)c1cccnc1-n1cncn1)c1ccsc1 (configuration not stated) | 21.1%

Row | SMILES | INHIBITION
27 | O=C(CCCc1ccccc1)N1CCCC(n2cncn2)C1 (configuration not stated) | -12.2%
28 | O=C(c1cccnc1)N1CCC2(CC1)COC(COc1ccccn1)C2 (configuration not stated) | -2.25%
29 | O=C(NC1CCCC1)C1(Cc2cc(C3CCOC3)no2)CCNCC1 (configuration not stated) | 26.7%
30 | Cc1cc(C)c(C#N)c(NCCn2cnnc2C(C)C)n1 | 58.9%
31 | Cn1c(N)c2c(=O)n(C)c(-c3ccc(Cl)cc3)cc2c(C#N)c1=O | -26.3%
32 | CN(C)C(=O)CN1CCC(c2cccc(Cc3ccc(F)cc3)n2)CC1 | 24.4%
33 | CN(C)Cc1ccnc(NS(=O)(=O)Cc2cccc(F)c2)c1 | 27%
34 | Cc1ncc(C(=O)N2CCCN(Cc3ccccc3F)CC2)c(O)n1 | 34.9%
35 | Cc1nn(CCC(=O)N(C)Cc2c(Cl)cnn2C)cc1Br | 18.3%
36 | CC(C)CCN1CCc2[nH]nc(C(=O)N3CCCC3C)c2C1 (configuration not stated) | 2.58%
37 | CCN(c1ccc(C(=O)NCc2ccnc(C)n2)cc1)C(C)C | 0.433%
38 | Cn1nccc1C(=O)NC(C)(C)c1noc(C(C)(C)C)n1 | 12.7%
39 | COCC(=O)N1CCC(C)(c2cc(O)[nH]n2)CC1 | 23.9%
40 | CS(=O)(=O)NC[C@H]1Cn2c(-c3ccc(Cl)cc3)cnc2CO1 | 5.58%
41 | Cc1cc(N2CCN3CCCCC3C2)n2nc(C)c(C)c2n1 (configuration not stated) | 16.8%
42 | Cn1c(CN2CCCCC2)nnc1C1CCCN(c2ccncc2F)C1 (configuration not stated) | -2.43%
43 | CC(C)(C)CCNc1nccc(-c2c[nH][nH]c2=O)n1 | 57.5%
44 | O=C1NCCN1C1CCN(c2ccnc(-c3ccccc3)n2)CC1 | 73.1%
45 | CC(C)(C)OC(=O)Cn1nc(C2CC2)cc(C(F)(F)F)c1=O | 32%
46 | CC(Cn1cncn1)Nc1ccc(-c2nccn2C)nn1 (configuration not stated) | 9.91%
47 | CN1CCC(c2n[nH]c(=O)n2CC2CCCCC2)CC1 | 40.6%
48 | CCN1CCCC(c2cc(Nc3cnccn3)nc(C)n2)C1 (configuration not stated) | -2.11%
49 | CCOC(=O)C1(O)CCN(C(=O)Nc2cccc(CC)c2)CC1 | -41.8%
50 | CC(C)NC(=O)CN(C)C(=O)c1c(Cl)c2ccccc2n1C | 15.8%
51 | Cc1cc(CC(=O)NC2CCCN(c3ccccc3Cl)C2=O)n[nH]1 (configuration not stated) | 8.44%
52 | COc1cc(CNC(=O)COC2CCCC2)ccc1O | 9.06%

Row | SMILES | INHIBITION
53 | Cc1cccc2[nH]c(C3CCCN3Cc3ccc(CO)o3)nc12 (configuration not stated) | -59.5%
54 | O=C1N(CC2CCCCC2)CCCC1(O)CN1CCc2[nH]ncc2C1 (configuration not stated) | 68.8%
55 | CN(CC(N)=O)C(=O)c1csc(Br)c1 | -5.1%
56 | COc1ccc(NC(=O)N(CC2CCOC2)C2CC2)cn1 (configuration not stated) | 12.85%
57 | Cc1ncccc1Oc1ncnc(N2CCC(O)(CO)CC2)c1C | -6.03%
58 | O=C(C1=CCCCC1)N1CCO[C@H]2[C@H](Oc3ccccn3)CC[C@@H]21 | 27.6%
59 | O=C(O)c1ccnc(-c2ccnc(NCCc3ccc(F)cc3)n2)c1 | 8.74%
60 | CNC(=O)NCC1CCC2(CCN(C(=O)c3cccnc3)CC2)CO1 (configuration not stated) | 41.2%
61 | CN1CCN(Cc2cnc3n2CCN(C(=O)c2ccnnc2)C3)CC1 | 32.2%
62 | COc1ccc(Cl)cc1C(=O)N1C[C@@H](NC(=O)N(C)C)[C@H](C(C)C)C1 | 0.76%
63 | COc1cccc(CNC(C)c2ccc(-n3ccnc3)cc2)c1O (configuration not stated) | 43.4%
64 | Cc1cc2n(n1)CC(CNC1CCN(c3ccccn3)CC1)CN2 (configuration not stated) | 31.4%
65 | Cc1c(C(C)NC(=O)Nc2ccc(F)c(F)c2)cnn1C (configuration not stated) | 6.26%
66 | COc1ccc(-c2cc3cccn(CC(=O)N4CCOCC4)c-3n2)cc1 | -23.4%
67 | Cc1ccc(-c2nn(C)c(C(=O)O)c2Br)cc1 | 62.8%
68 | CCn1cc(S(=O)(=O)N2CCCCCC2c2cc(C)no2)cn1 (configuration not stated) | -7.66%
69 | CC(=O)N1CCCC1c1cccc(Cc2ccccc2Cl)n1 (configuration not stated) | 38.2%
70 | CCCN1CCN(C(=O)c2cnn(-c3ccccc3F)c2)CC1 | -39.9%
71 | O=S(=O)(c1c(F)cccc1F)N1CCC(Cn2cccn2)CC1 | 36.3%
72 | CN1CCN(C(=O)c2cc(NC(=O)c3ccccc3)n(C)n2)CC1 | 46.6%
73 | COCc1ccc(CNCc2c(C)nn(C)c2N(C)C)cc1 | 33.7%
74 | Cc1nc(-c2noc3ccc(C(=O)NCCN4CCOCC4)cc23)co1 | 63%
75 | Cc1ccc(N2CCc3ncnc(C)c3CC2)nn1 | 35.8%
76 | COc1ccc(OC2CCN(Cc3ccn(C)c(=O)c3)CC2)cc1 | 45.7%
77 | CC(C)c1cc(C(=O)N2CCC3(CC2)c2ccccc2[C@@H](N)[C@@H]3O)cs1 | 41.1%
78 | CC(C)(C)c1cc(NC(=O)CN2CCn3c(nnc3C3CC3)C2)on1 | -3.8%

Row | SMILES | INHIBITION
79 | CC(O)CNC(=O)NCc1ccc(N2CCNC(=O)C2)cc1 (configuration not stated) | 39.5%
80 | CCN1CCOCC12CCN(C(=O)Cc1cccs1)CC2 | 23.3%
81 | Cc1c(C(C)NC2CCN(C(C)C)CC2)cnn1-c1ccc(F)cc1F (configuration not stated) | 46.9%
82 | COCC[C@]1(O)CCN(Cc2ccccn2)C[C@H]1C | 18.4%
83 | Cc1ncc(CNC(=O)NCc2c(F)cccc2OC(F)F)s1 | 10.7%
84 | O=C(CCCn1ccnc1)N1CCC2(CC1)[C@H](O)C[C@@H]2OCCO | 18%
85 | CC1CCN(C(=O)NCCc2cc(F)ccc2F)C1 (configuration not stated) | -21.2%
86 | CC(=O)Nc1ccc(CCC2(NC(=O)C3CCCO3)CCCCC2)cn1 (configuration not stated) | -1.16%
87 | COCCNC(=O)NC1(c2nc(-c3ccncc3)no2)CCCCC1 | 56.3%
88 | CN(C)c1cc(CNC(=O)Nc2cccnc2N2CCCC2)ccn1 | -60.4%
89 | CCOc1ccc2[nH]c(=O)c(CN3CCC(N4CCCC4)CC3)cc2c1 | -1.54%
90 | O=C(CCn1c(C(F)F)cc2cccnc21)NC1CCCCC1 | 14.7%
91 | Cn1cc(NC(=O)c2cccc(-n3cnnn3)c2)cn1 | 53.7%
92 | Cc1nc(NCc2nccn2C)cc(C2COCCN2)n1 (configuration not stated) | 23.375%
93 | O=C(c1cc2ccccc2[nH]1)N1CCC(Nc2cccnn2)CC1 | 31.2%
94 | CN(C(=O)c1ncn2c1CN(C)S(=O)(=O)c1ccccc1-2)C1CC1 | -30%
95 | c1ncn(CC2CN(Cc3csc(C4CCCC4)n3)CCO2)n1 (configuration not stated) | 58.3%
96 | O=C(Cn1ccnc1)N1C[C@@H]2CC[C@H](Oc3cccc(F)c3)[C@@H]2C1 | 1.5%
97 | Cc1ncc(CN(C)c2nc3c(cnn3C(C)(C)C)c(=O)[nH]2)s1 | 30.8%
98 | O=C(N1CCCC1)N1CCN(CC2CC2)c2ncccc2C1 | 20.5%
99 | O=C1NCCN1C1CCN(Cc2nc(-c3ccoc3)no2)CC1 | 17%
100 | COCCn1c2c(ccc1=O)CCN(Cc1ccoc1)CC2 | 25.1%
101 | CCn1ncc2c1C(COC)N(C(=O)c1cccs1)CC2 (configuration not stated) | 51.2%
102 | CCN1CCN(C(=O)c2nc(C)n(-c3ccccc3Cl)n2)CC1 | 50.4%

Source: ChEMBL document CHEMBL4513216, “Probing the Open Global Health Chemical Diversity Library for Multistage-Active Starting Points for Next-Generation Antimalarials” (ACS Infect Dis, 2020)
